A selection: hits, their analogues and other compounds. The true share with any hit is near 12%.
Pf growth 96h: Primary qHTS for delayed death inhibitors of the malarial parasite plastid, 96 hour incubation; 320,000 tested, 6.9% active; AID 504834, 2011; Potency, µM (highest dose often 28.7 µM), without a hit: top-dose activity change, negative = inhibition, actives largely listed as inhibitors; P. falciparum luciferase reporter growth, 96 h; also: % is scaled to controls: 0 for no effect and ±100 for the full control effect
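P. falciparum expressing integrated firefly luciferase grown in erythrocytes (2% hematocrit, 0.05% parasitemia final) with compounds for 96 hours at 37 C, 5% CO2. Growth inhibition read as loss of luminescence after adding luciferase detection reagent.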
Pf growth 48h: Primary qHTS for delayed death inhibitors of the malarial parasite plastid, 48 hour incubation; 310,000 tested, 5.9% active; AID 504832, 2011; Potency, µM (titrated, usually from 28.7 µM), for inactives: at the highest dose activity change, negative = inhibition, most hits filed as inhibitors; P. falciparum luciferase growth in erythrocytes, 48 h; also: % is scaled to controls: 0 for no effect and ±100 for the full control effect
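In quantitative HTS format, infected erythrocytes bearing luciferase-reporter parasites were treated for a single generation at 37 C. Luminescence after adding detection reagent served as the growth measure.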
AmpC inh no detg: qHTS Inhibitors of AmpC Beta-Lactamase (assay without detergent); P00811; AmpC nitrocefin hydrolysis, absorbance 480 nm, 0.0001% Triton; Potency, µM (top dose mostly 57.1 µM), for the others: at the top dose activity change, negative = inhibition, actives largely listed as inhibitors; 330,000 tested, 0.52% active; AID 485341, 2010;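 also: plate controls were no compound for no effect and no enzyme for full effect; nearly all actives have a fitted effect of over 20% in size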
Target sequence (P00811 whole entry, looked up): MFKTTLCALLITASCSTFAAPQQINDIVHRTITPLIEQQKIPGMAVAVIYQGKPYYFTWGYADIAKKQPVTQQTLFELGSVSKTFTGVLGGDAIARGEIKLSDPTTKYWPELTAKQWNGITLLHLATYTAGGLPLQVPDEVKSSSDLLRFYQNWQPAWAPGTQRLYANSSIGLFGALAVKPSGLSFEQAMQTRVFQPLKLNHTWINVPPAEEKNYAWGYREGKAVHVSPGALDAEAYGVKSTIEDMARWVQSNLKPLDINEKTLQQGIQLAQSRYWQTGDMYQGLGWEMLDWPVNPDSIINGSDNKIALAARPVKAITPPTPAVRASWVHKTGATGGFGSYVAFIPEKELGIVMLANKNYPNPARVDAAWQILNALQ
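AmpC (5.3 nM in the dispensed reagent) in 20 mM phosphate pH 7.0 with 0.01% (detergent screen) or 0.0001% Triton X-100 was preincubated with compounds for 15 min at room temperature. Nitrocefin was then added from an 800 uM solution, and hydrolysis was followed at 480 nm.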
Sm TGR inh: qHTS Assay for the Inhibitors of Schistosoma Mansoni Peroxiredoxins; purified TGR, DTNB reduction, TNB absorbance 405 nm; Schistosoma mansoni thioredoxin glutathione reductase (TGR), Q962Y6; Potency, µM (highest dose often 114 µM), inactives show at the highest dose activity change, negative = inhibition, actives largely listed as inhibitors; 360,000 tested, 3% active; AID 485364, 2010; also: % is scaled to controls: 0 for no effect and ±100 for the full control effect; nearly all actives have a fitted effect of over 60% in size
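Kinetic colorimetric format: TGR-catalysed, NADPH-driven DTNB reduction monitored via TNB absorbance. Enzyme dispensed at 20 nM; compound exposure 15 min at room temperature before reaction start.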
AmpC detergent: qHTS Inhibitors of AmpC Beta-Lactamase (assay with detergent); P00811; AmpC hydrolysis of nitrocefin, absorbance 480 nm, 0.01% Triton; Potency, µM (top dose mostly 114 µM), for inactives: at the highest dose activity change, negative = inhibition, hits mostly inhibitors; 370,000 tested, 0.041% active;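 also: 0% = no-compound wells and -100% = no-enzyme wells; nearly all actives have a fitted effect of over 25% in size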
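AmpC (5.3 nM in the dispensed reagent) in 20 mM phosphate pH 7.0 with 0.01% (detergent screen) or 0.0001% Triton X-100 was preincubated with compounds for 15 min at room temperature. Nitrocefin was then added from an 800 uM solution, and hydrolysis was followed at 480 nm.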
SARS PLP yeast: qHTS of Yeast-based Assay for SARS-CoV PLP | S. cerevisiae expressing SARS-CoV PLpro, growth rescue | 330,000 tested, 0.19% active | AID 485353, 2010 | Potency, µM (highest dose often 32.9 µM), for the others: at the top dose activity, positive = growth rescue, hits mostly activators; calls by dose curve; also: 0% is about no effect; nearly all actives have a fitted effect of over 55% in size
Starred values were filed as active, the others as inactive; ? = inconclusive; . = not tested or not shown; [ ] = dose if it differs, or a comment. Unless noted, calls follow the shape of the dose curve; as a rule, active = well fitted curve in the direction sought with a large enough effect; inconclusive = small, poorly fitted or top-dose-only effect, or another doubt; inactive = no such curve, though single readings can be large; an effect the other way counts as inactive or inconclusive. Potency is read from the fitted curve at half-maximal effect.

SMILES	Pf growth 96h	Pf growth 48h	AmpC inh no detg	Sm TGR inh	AmpC detergent	SARS PLP yeast
COc1ccc2c(c1)CC[C@@H]1[C@@H]2CC[C@]2(C)[C@@H](C(=O)O)C[C@@H]12	-12.2%	4.5%	-22.3%	-6.1%	-14.4%	1.0%
CCCc1ccc(C(C)NC(=S)NC2CCCCC2)cc1 (stereo not given)	32.9%	13.1µM*	-23.9%	5.3%	-11.1%	-1.8%
Cc1ccc(C)c(NC(=O)CSc2ncc3c(n2)-c2ccc(Cl)cc2N(C)S3(=O)=O)c1	.	.	.	-1.1%	-7.7%	.
CCOC(=O)c1[nH]c(C)c(C)c1C	11.7µM*	18.6%	-5.3%	-0.1%	2.0%	-10.6%
Cc1nc(CSc2nnc(Nc3cccc(C)c3C)s2)cs1	7.38µM*	?	-2.6%	7.3%	0.6%	-7.3%
CCOc1c(Br)cc(C2CC(=O)Nc3cc(OC)c(OC)cc32)cc1OC (stereo not given)	161.5%	?	84.3%	-1.5%	5.2%	3.2%
CC(=O)N1c2ccc(S(=O)(=O)N3CCC(C(=O)Nc4ccccn4)CC3)cc2CC1C (stereo not given)	5.86µM*	?	12.2%	-22.8%	-0.4%	1.8%
O=C(COc1cccc([N+](=O)[O-])c1)NN1C(=O)c2ccccc2C1=O	106.4%	8.9%	6.1%	5.4%	-18.1%	1.8%
c1ccc(-c2ccc(OCCCNC3CCCC3)cc2)cc1	2.7%	13.1µM*	27.7%	.	-6.3%	-1.0%
CCCCOc1ccc(C(=O)NCC(=O)NCCOc2ccc(C)cc2)cc1	-2.0%	-2.5%	-13.2%	3.7%	-10.5%	-0.1%[6.58 µM]
Cc1ccc(C(CC(=O)N2CCCC2)c2ccccc2)c(O)c1 (stereo not given)	?	-23.7%	-3.4%	-12.2%	-0.2%	-1.7%
O=C(NCc1ccc(Cl)cc1)c1cccnc1	-16.4%	-2.3%	-16.6%	0.0%	?	-4.9%
COc1ccc2c(c1)C1=NN(/C(C)=C\C(C)=O)C(c3ccccc3)C1CC2 (stereo not given)	1.2%	13.1µM*	-30.3%	56.2µM*	?	-4.0%
OC[C@H]1O[C@@H](n2cnc3c(NC4CCCC4)nc(Cl)nc32)[C@H](O)[C@@H]1O	2.8%	3.3%	-11.3%	-3.1%	-6.4%	1.4%
COC(=O)c1sccc1NC(=O)Nc1ccc(Cl)c(Cl)c1	?	94.3%	0.159µM*	5.2%	3.3%	-11.5%
O=C(c1ccc(S(=O)(=O)Nc2ccccc2F)cc1)N1CCCC1	26.9%	29.8%	-13.3%	4.5%	-9.3%	-0.9%
Cc1ccc(Cn2nnc3c(=O)[nH]c(C4CCN(S(=O)(=O)c5ccc(S(=O)(=O)NC6CC6)cc5)CC4)nc32)cc1	1.47µM*	?	17.7%	6.5%	1.5%	0.8%
CN(C(=O)c1cc2c(s1)-c1ccccc1S(=O)(=O)C2)c1ccccc1F	?	?	-18.9%	0.6%	7.6%	-2.6%
COc1cc(-c2noc(CCC(=O)NC3CCCC3)n2)cc(OC)c1OC	5.1%	-12.4%	-5.1%	-2.5%	3.6%	0.0%
O=C1CN(C(=O)Cn2ncc(Cl)c(Cl)c2=O)c2ccccc2N1	?	-4.7%	-13.5%	25.1µM*	5.5%	-7.4%
O=c1[nH][nH]cc1C=Nc1cc(Cl)ccc1O	6.57µM*	?	-11.5%	-27.1%	3.6%	-6.8%
CCOC(=O)c1cnc2ccccc2c1NCCc1ccc(OC)c(OC)c1	1.65µM*	11.7µM*	52.1%	6.0%	6.8%	-0.7%
CCN(CC)S(=O)(=O)c1ccc(C(=O)Nc2ccc3c(c2)OCCO3)cc1	?	6.57µM*	-28.3%	?	-2.3%	-5.8%
CCn1nnnc1SCC(=O)Nc1ccc(OC)cc1	14.7µM*	24.4%	5.1%	4.7%	?	0.8%
CN(C(=O)c1cnccn1)c1c(N)n(Cc2ccccc2)c(=O)[nH]c1=O	34.8%	?	-13.3%	-5.8%	-13.2%	3.1%
SMILES	Pf growth 96h	Pf growth 48h	AmpC inh no detg	Sm TGR inh	AmpC detergent	SARS PLP yeast
Cc1nc(N2CCN(S(=O)(=O)c3ccccc3)CC2)c2c3c(sc2n1)CC(C)CC3 (stereo not given)	10.4µM*	?	-7.4%	-4.4%	-10.6%	2.2%
Cc1ccccc1Cn1c(=N)n(CC(O)c2ccco2)c2ccccc21 (stereo not given)	?	9.28µM*	0.2%	3.2%	-8.3%	-4.4%
CC1Cc2cc(/C(O)=C3/C(=O)C(=O)N(CC4CCCO4)C3c3ccco3)ccc2O1 (stereo not given)	.	164.2%	-8.7%	-6.1%	0.4%	-0.3%
OCCN(CC(O)Cn1ccc2ccccc21)CC(O)Cn1ccc2ccccc21 (stereo not given)	11.3%	?	143.7%	?	-6.0%	1.4%
C=CCn1c(SCC(=O)NC(=O)NCCC)nnc1C1CCCCC1	?	?	8.6%	0.0%	-7.7%	9.8%
O=C1C=Cc2ccccc2C1=O	?	?	?	11.2µM*	-0.3%	?
N#C/C(=C(/O)CCl)c1nc2ccccc2[nH]1	10.4µM*	?	-18.3%	25.1µM*	0.7%	-1.6%
CCCCN(Cc1cc2cc(OC)ccc2[nH]c1=O)C(=O)c1ccco1	?	.	-13.5%	44.7µM*	?	-4.4%
CC(C(=O)NC1=NCCS1)(C(F)(F)F)C(F)(F)F	.	-2.3%	-9.3%	14.6%	-0.8%	0.2%
Clc1ccc(CC[C@H](Cn2ccnc2)Sc2c(Cl)cccc2Cl)cc1	2.03µM*	5.73µM*	.	.	.	.
CCCCOc1c(Cl)cc(C(=O)N2CCN(CC(=O)N3CCCC3)CC2)cc1OCC	?	11.7µM*	157.0%	-25.2%	-12.0%	-4.9%
COc1ccccc1/C=C1\SC(=S)N(CCC(=O)NNC(=O)c2ccccc2O)C1=O	6.2%	4.5%	15.8µM*	-4.9%	-7.8%	4.3%
CC(=O)c1cccc(CN2CCN(Cc3ccc(F)cc3)C(CCO)C2)c1 (stereo not given)	?	0.0%	19.0%	44.7µM*	4.3%	0.5%
CCOC(=O)c1cc(-c2ccccc2)sc1NC(=O)C(C)OC(=O)c1ccncc1 (stereo not given)	-39.7%	39.3%	-24.7%	0.4%	0.4%	-4.4%
C#CCN1CCN(c2cccc(C(F)(F)F)c2)CC1	20.3%	35.2%	7.2%	-3.2%	1.5%	-0.3%
